Screening data (PubChem BioAssay)
Most compounds without a hit are left out; they make up all but 7.5% or so of the library.
ELG1 genotoxic = qHTS screen for small molecules that induce genotoxicity in human embryonic kidney (HEK293T) cells expressing luciferase-tagged ELG1 | Potency, µM (titrated, usually from 46 µM), actives largely listed as activators | actives 1.3% (n = 330,000) | HEK293T ELG1-luciferase reporter, luminescence, 16 h; note: nearly all actives have a fitted effect of over 60% in size
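After overnight (16 hr) compound treatment at 37 °C, ELG1-luciferase HEK293T cells were lysed with ONE-Glo; luminescence quantified 30 min later at room temperature.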
Rab9 promoter act = qHTS Assay for Rab9 Promoter Activators | Huh7 Rab9 promoter-luciferase reporter, luminescence, 24 h | Potency, µM (series often up to 9.22 µM), actives largely listed as activators | actives 2.8% (n = 320,000) | AID 485297, 2010; note: nearly all actives have a fitted effect of over 60% in size
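Promoter activation is measured as luciferase luminescence in Huh7 cells stably transfected with a Rab9 promoter–luciferase construct, following 24 h compound exposure at 37 °C and 10 min reagent incubation at ambient temperature.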
SMN2 splice enh = qHTS Assay for Enhancers of SMN2 Splice Variant Expression | HEK293 SMN2-luciferase splicing reporter, luminescence, 30-36 h | Potency, µM (series often up to 46.1 µM), most hits filed as activators | actives 2.8% (n = 210,000) | AID 1458, 2008; note: nearly all actives have a fitted effect of over 55% in size
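HEK293 cells carry an SMN2 minigene-luciferase reporter in which exon 7 inclusion puts luciferase in frame. Cells were seeded at 2000 cells/well, attached for 10-12 hours, then exposed to compounds for 30-36 hours at 37C before ONE-Glo luminescence.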
KinaseGlo FLuc = Counterscreen for Luciferase (Kinase-Glo TM) Inhibition | Luciferin 4-monooxygenase (Photuris pensylvanica), Q27757 | Kinase-Glo luciferase, ATP luminescence, 8 min | Potency, µM (highest dose often 38.3 µM), most hits filed as inhibitors | actives 0.28% (n = 200,000) | AID 1379, 2008; note: nearly all actives have a fitted effect of over 60% in size
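Compounds were added to a substrate mix at pH 7.2 (50 mM imidazole, 10 uM ATP, within the enzyme's linear range), followed by Kinase-Glo detection reagent; luminescence was measured after 8 minutes at ambient temperature.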
FLuc counter = qHTS profiling assay for firefly luciferase inhibitor/activator using purifed enzyme and Km concentrations of substrates (counterscreen for miR-21 project). actives 6.9% (n = 360,000). Potency, µM (top dose mostly 57.5 µM), usual class: inhibitors. AID 588342, 2011. purified FLuc, Km substrates, luminescence inhibition; note: nearly all actives have a fitted effect of over 55% in size
Target sequence (P08659 whole entry, looked up): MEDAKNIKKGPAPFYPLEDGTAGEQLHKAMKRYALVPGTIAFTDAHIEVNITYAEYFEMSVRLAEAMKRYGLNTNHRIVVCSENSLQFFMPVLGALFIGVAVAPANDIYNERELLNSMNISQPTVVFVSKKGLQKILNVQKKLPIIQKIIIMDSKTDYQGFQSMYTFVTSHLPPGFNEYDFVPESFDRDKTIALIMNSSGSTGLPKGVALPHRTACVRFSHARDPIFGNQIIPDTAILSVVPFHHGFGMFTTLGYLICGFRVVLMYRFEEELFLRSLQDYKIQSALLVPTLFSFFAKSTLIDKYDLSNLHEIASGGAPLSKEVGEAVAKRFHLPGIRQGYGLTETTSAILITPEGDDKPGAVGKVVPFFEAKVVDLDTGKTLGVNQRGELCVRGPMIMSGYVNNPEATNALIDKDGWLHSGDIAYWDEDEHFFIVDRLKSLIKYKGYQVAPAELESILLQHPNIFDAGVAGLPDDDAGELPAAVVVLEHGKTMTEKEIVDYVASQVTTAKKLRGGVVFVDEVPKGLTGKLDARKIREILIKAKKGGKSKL
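Purified P. pyralis luciferase, 10 nM final, with Km-level 10 uM D-luciferin and 10 uM ATP in 50 mM Tris acetate pH 7.5, 10 mM Mg acetate, 0.01% Tween-20, 0.05% BSA; 6-point qHTS titration about 60 µM downward; luminescence read.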
NPC1 prom act = qHTS Assay for NPC1 Promoter Activators. Huh7 NPC1 promoter luciferase reporter, 24 h. Potency, µM (series often up to 9.22 µM), most hits filed as activators. actives 2.4% (n = 320,000); note: nearly all actives have a fitted effect of over 60% in size
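In 1536-well qHTS, Huh7 cells harboring an NPC1 promoter–luciferase construct received compound for 24 h; activation was quantified by luminescence following luciferase reagent addition.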
Hits are given with their value; - = inactive; ? = inconclusive; . = not tested or not shown; [ ] = remark or other dose. Calls come from the whole dose curve; as a rule, active = well fitted curve in the direction sought with a large enough effect; inconclusive = small, poorly fitted or top-dose-only effect, or another doubt; inactive = no such curve, though single readings can be large; an effect the other way counts as inactive or inconclusive.

SMILES	ELG1 genotoxic	Rab9 promoter act	SMN2 splice enh	KinaseGlo FLuc	FLuc counter	NPC1 prom act
Fc1ccc2nc(Nc3nc4cc5c(cc4s3)OCCO5)sc2c1	?	2.8µM	?	-	?	2.8µM
O=C(NCCSCc1ccc(Cl)cc1)C1CCN(S(=O)(=O)Cc2ccccc2)CC1	.	.	.	.	-	.
C[C@H](NC(=O)c1ccccc1)C(=O)Nc1nc(-c2ccccn2)cs1	-	-	-	-	-	-
Cc1ccccc1/C=N/NC(=O)c1cccnc1	-	-	.	.	?	-
CCOC(=O)Cn1cnc(-c2ccc([N+](=O)[O-])cc2)c1	?	?	?	-	12µM	-
CC(C)COc1ccc(-c2nnn(CC(=O)N3CCCC3)n2)cc1	?	-	-	-	12µM	-
Cc1ccc(/C=C/C(=O)Nc2ncc(C)s2)o1	?	2.8µM	3.2µM	-	1.9µM	3.5µM
CC(=O)c1cnc(Nc2cccc(C)c2)s1	-	2.5µM	18µM	-	?	?
CC1=C(c2ccc(C)cc2)S(=O)(=O)N(Cc2ccc(C(=O)NCc3ccccc3)cc2)C1=O	.	.	.	.	-	.
COC(=O)c1ccc2c(=O)n(CCCCCC(=O)N3CCN(c4cccc(C)c4C)CC3)c(=O)[nH]c2c1	.	.	.	.	-	.
CC(C)OC(=O)c1ccc(Cn2nnc3sc4c(c3c2=O)CCCC4)cc1	.	.	-	.	-	.
CCOCCCNC(=O)c1ccc(OC)cc1	?	-	28.2µM	-	-[2.3 µM]	-
COc1ccc(CNC(=O)c2cc(-c3ccc(C)c(C)c3)n[nH]2)cc1	.	.	.	.	11µM	.
O=C(CNc1ccccc1OC(F)F)N1CCc2ccccc21	?	3.2µM	14µM	-	?	3.2µM
Cc1ccc(S(=O)(=O)c2nc(-c3cccc(C)c3)oc2N2CCN(c3ccccc3)CC2)cc1	.	.	-	.	-	.
Cc1cn2c(=O)cc(COC(=O)COc3ccc(C)c(C)c3)nc2s1	.	.	.	.	-	.
Cc1cc(C(=O)COC(=O)c2ccc(O)cc2)c(C)n1Cc1ccco1	?	2.5µM	22µM	-	3.4µM	3.5µM
COc1ccc(C(=O)/C=C/c2ccccc2)cc1	.	.	-	-	.	.
Cc1c(N)cccc1-c1nc2ccccc2[nH]1	-	-	10µM	-	24µM	-
Cc1cc(C)n2nc(-c3ccc(Br)cc3)cc2n1	?	?	.	.	2.7µM	3.5µM
O=C(N[C@@H](Cc1c[nH]c2ccccc12)C(=O)NC1CC1)c1ccccc1Cl	?	?	11.2µM	-	?	?
Cc1ccc2nc(NCCc3ccc(Cl)cc3)c3nncn3c2c1	-	-	?	.	-	-
COc1ccc(-c2csc3ncnc(Nc4ccc(OC)c(OC)c4)c23)cc1	.	.	.	.	-	.
NC(=O)c1c(NC(=O)c2cccc(N3C(=O)CCC3=O)c2)sc2c1CCCCC2	-	?	.	.	0.953µM	-
CCOC(=O)C1CCN(C(=O)c2ccc(C)o2)CC1	-	.	.	.	.	.
SMILES	ELG1 genotoxic	Rab9 promoter act	SMN2 splice enh	KinaseGlo FLuc	FLuc counter	NPC1 prom act
CN(C(=O)c1ccco1)c1nc(-c2ccc(F)cc2)cs1	?	2.8µM	.	.	2.7µM	3.5µM
CSc1cccc(NC(=O)CN2C(=O)COc3ccc(S(=O)(=O)N4CCC(C)CC4)cc32)c1	.	.	.	.	-	.
COc1cc(C)ccc1OCCCOc1c(Cl)cccc1Cl	-	-	-	-	-	-
Cc1ccc(-c2cc(NC(=O)COc3ccc(Cl)c(C)c3)on2)cc1	.	.	-	.	-	.
Cc1c(C(=O)OCCOc2ccccc2)[nH]c2c1C(=O)CCC2	?	?	3.5µM	-	0.95µM	4.5µM
CC1CCCC(C)N1CCCNC(=O)c1ccc2nc(N3CCOCC3)sc2c1 (stereo unspecified)	-	-	.	.	-	-
COc1cc(=O)n(C)c2c(OC[C@@H](O)C(C)(C)O)cccc12	.	.	-	-	.	.
O=C1Nc2ccccc2S/C1=C\C(=O)N1CCCC1	-	3.5µM	13µM	?	12µM	-
CN(C)c1ccc(N=Nc2cccc(F)c2)cc1	0.65µM	3.5µM	.	.	0.24µM	2µM
O=C1OCCC1Sc1nnc(-c2ccc3c(c2)OCO3)o1 (stereo unspecified)	-	-	-	-	9.5µM	-
O=[N+]([O-])c1ccccc1NCCOc1ccccc1	?	?	?	-	9.5µM	?
COc1ccc2cc(CCNC(=O)c3ccco3)c(=O)[nH]c2c1	10µM	1.4µM	.	.	12µM	1.6µM
COc1ccc(C2CC(=O)NC(NC(=O)c3ccc(Br)cc3)=N2)c(OC)c1OC (stereo unspecified)	.	.	.	.	-	.
COc1ccc(OC)c(CNS(=O)(=O)c2cc(CN3C(=O)c4cccnc4C3=O)ccc2OC)c1	-	-	.	.	-	-
Cc1ccc(N2CC(C(=O)Nc3c(C)n(C)n(-c4ccccc4)c3=O)CC2=O)cc1 (stereo unspecified)	-	-	-	-	-	-
COc1ccc(NC(=O)O/N=C/c2c(C)nn(C(C)(C)C)c2C)cc1	1.6µM	0.32µM	.	.	0.38µM	0.35µM
Cc1ncc(CO)c2c1Oc1nc(-c3ccccc3)nc(SCC(=O)Nc3cccc(C(F)(F)F)c3)c1C2	.	.	.	.	-	.
Cc1ccc(C(=O)N2c3nc(-c4ccco4)nn3C3(CCCCC3)[C@@H]3CCCC[C@@H]32)cc1	.	.	.	.	-	.
COc1ccc(CCNC(=O)COC(=O)c2ccc(C)s2)cc1	-	-	.	.	-	-
Cc1noc(Cn2c(=O)c3ccccc3n(CC(=O)Nc3ccc(C(C)C)cc3)c2=O)n1	.	.	.	.	-	.
O=C(Nc1ccncc1)c1ccc2ncsc2c1	?	-	.	.	-	-
Oc1ccc(Cl)cc1-c1cc(-c2cccc(Br)c2)n[nH]1	-	-	-	-	-	-
Cc1ccc(-c2nnc(Nc3ccc(O)cc3)c3ccccc23)cc1S(=O)(=O)NC(C)(C)CO	.	.	-	.	19µM	.
Cc1cc(OC(=O)c2ccccc2Br)cc(=O)n1C	-	-	-	-	21.3µM	-
CCc1ccc(NCc2cc3cc4c(cc3n(CC(=O)Nc3ccccc3Cl)c2=O)OCO4)cc1	.	.	.	.	-	.
SMILES	ELG1 genotoxic	Rab9 promoter act	SMN2 splice enh	KinaseGlo FLuc	FLuc counter	NPC1 prom act
CCCNC(=S)Nc1ccc(Br)cc1	-	-	-	-	?	-
COc1ccc(C(=O)Oc2ccc3c(-c4ccc(OC)cc4)cc(=O)oc3c2)cc1	.	.	-	-	.	.
COc1cccc(-n2c(=O)c3c(C)c(C)sc3n(CC(=O)Nc3ccccc3OC)c2=O)c1	.	.	-	.	-	.
O=C(/C=C/c1ccc2c(c1)OCO2)c1cccs1	.	.	.	8.9µM	.	.
Cn1c(CCN2CCOCC2)nc2cc(NC(=O)c3cccs3)ccc21	-	-	-	-	-	-
COc1ccc(-c2nnc(N(C)C(=O)c3ccco3)s2)cc1OC	-	-	.	.	-	-
O=C(COC(=O)c1cccnc1Cl)c1ccccc1	?	-	-	-	2.69µM	-
